In PubChem BioAssay AID588499 (NMMLSC, 2011):
Out of some 360,000 compounds screened, about 610 (0.17%) were called active. Not shown: some 2% with an inconclusive outcome. Rule as the data show it: active = inhibition above about 30%; inconclusive = no clear call, values can overlap the other calls; inactive = below that. Only a selection was taken, and actives are over-represented in it overall.

These molecules were tested on Botulinum neurotoxin type A light chain protease (Clostridium botulinum A str. ATCC 3502) (assay: BoNT/A light chain protease inhibitors, primary screen, biochemical, flow cytometry, MLPCN library (AID 588499; also: plate controls were buffer without enzyme for full effect and enzyme alone for no effect)). Settings: multiplex microsphere protease substrate cleavage, at 10 µM, active compounds read high.
CCSc1nc2sc3c(c2c(=O)n1-c1ccc(C)cc1)CCN(C)C3 was tested, and the inhibition was 9.9% (inactive).
With COC(=O)c1cn(C)c2ccc(S(=O)(=O)N3CC(C)CC(C)C3)cc2c1=O (configuration not stated) the inhibition was -1.1% (inactive).
In the case of CCN1CCN(c2ccc(S(=O)(=O)N3CCCCC3)cc2NC(=O)Cc2c(Cl)cccc2Cl)CC1, the inhibition is reported as -1.8% (inactive).
For Cc1cc2cc(CNC(=O)c3cccs3)ccc2[nH]1, the inhibition was 75.4% (active).
For Cc1ccc(N(C(=O)c2ccc(CN3CCOCC3)o2)C(C(=O)NCCC(C)C)c2cccs2)c(C)c1 (configuration not stated), the inhibition was -1% (inactive).
In the case of O=C(CNC(=O)c1ccccc1F)c1ccc(Br)cc1, the inhibition is reported as 0.8% (inactive).
With COc1ccc(S(=O)(=O)N(CCCN2CCCC2=O)Cc2cc3c(C)ccc(C)c3[nH]c2=O)cc1 the inhibition was 0.4% (inactive).
In the case of CCCCCCN1CCN(C2CN(Cc3cn(CCCCCC)nn3)S(=O)(=O)C2)CC1 (configuration not stated), the inhibition is reported as -0.3% (inactive).
For NC(=O)c1ccc(N2CCCC2)nc1, the inhibition was 0.8% (inactive).
In the case of CCc1ccc(CCC(=O)Nc2ccc(S(N)(=O)=O)cc2)o1, the inhibition is reported as 0.3% (inactive).
In the case of Cc1ccc(C(=O)O)cc1-c1ccc(/C=C2\SC(=O)N(CC(=O)Nc3ccc4c(c3)OCO4)C2=O)o1, the inhibition is reported as 0.8% (inactive).
For CCOC(=O)c1ccn(-c2nc(-c3ccco3)cc(C(F)(F)F)n2)n1, the inhibition was 0.1% (inactive).
Cc1c(CC(=O)N2CCN(C(=O)C3COc4ccccc4O3)CC2)c(=O)oc2c(O)c(O)ccc12 (configuration not stated) was tested, and the inhibition was 3.7% (inactive).
In the case of CN(C(=O)CSc1nnc(-c2n[nH]c3ccccc23)o1)c1ccccc1, the inhibition is reported as 0.1% (inactive).
CCOc1ncccc1C(=O)OCC(=O)NC1CC1 was tested, and the inhibition was -0.4% (inactive).
CC1CCc2c(sc3nc4n(c(=O)c23)CCS4)C1 (configuration not stated) was tested, and the inhibition was 52.4% (active).
With COc1ccc(C2CC(c3cccs3)=NN2C(=O)CSc2nnc(N)s2)cc1OC (configuration not stated) the inhibition was 0.2% (inactive).
For O=C(CN1C(=O)c2ccc([N+](=O)[O-])cc2C1=O)Nc1nnc(C2CC2)s1, the inhibition was -0.6% (inactive).
CN=c1scc(-c2cc(OC)ccc2OC)n1/N=C/c1c(C)[nH]c2ccccc12 was tested, and the inhibition was 7.7% (inactive).
For CN(CC(=O)Nc1c(Cl)cccc1Cl)C(=O)c1ccncc1, the inhibition was -3.2% (inactive).
COc1ccc(/C=C/C(=O)c2c(O)cc(OC)cc2OC)cc1 was tested, and the inhibition was -0.9% (inactive).
With CCOC(=O)C1CCN(C(=O)CN2C(=O)c3cccnc3Oc3ccc(C)cc32)CC1 the inhibition was -1% (inactive).
For COc1ccc(C(=O)Nc2nc(-c3ccc(OC)cc3)c(-c3ccc([N+](=O)[O-])cc3)s2)cc1, the inhibition was 40.2% (active).
COc1ccc(C(=O)c2c(C)c(CCC#N)n3ccccc23)c(OC)c1 was tested, and the inhibition was 0.8% (inactive).
In the case of CCc1[nH]nc(C(=O)N2CCCC(CO)(Cc3ccc(F)cc3F)C2)c1C (configuration not stated), the inhibition is reported as 0.2% (inactive).
With COc1ccc(CCNC(=S)N2CCN(S(=O)(=O)c3ccc(F)cc3)CC2)cc1 the inhibition was 0.6% (inactive).
Nc1nonc1-n1nnc(C(=O)N/N=C/c2cc(Br)ccc2O)c1CSC1=NCCS1 was tested, and the inhibition was 0.6% (inactive).
With CSCC[C@H](NC(=O)NCc1cccs1)C(=O)O the inhibition was -0.9% (inactive).
O=C(NCc1ccc(Cl)cc1)C(=O)NCC1CCCN1S(=O)(=O)c1cccs1 (configuration not stated) was tested, and the inhibition was -1.5% (inactive).
For CCc1oc(-c2ccc(OC)cc2)c(C(=O)OCCCCCO)c1C(C)OCCO (configuration not stated), the inhibition was 0.8% (inactive).
For CC(C(=O)Nc1ccc(O)c(C(=O)O)c1)N1C(=O)/C(=C/c2cccs2)SC1=S (configuration not stated), the inhibition was 2% (inactive).
With O=C(/C=C(O)/C=C/c1ccc(O)cc1)/C=C/c1ccc(O)cc1 the inhibition was 38.1% (active).
With CN(C(=O)COC(=O)c1cc(=O)[nH]c2ccccc12)C1CCCCC1 the inhibition was 2.1% (inactive).
O=C(O)CN(Cc1ccco1)S(=O)(=O)c1ccc(F)cc1 was tested, and the inhibition was -0.4% (inactive).
With COc1ccc(CCNC2=C(Cl)C(=O)N(Cc3ccccc3)C2=O)cc1OC the inhibition was -0.2% (inactive).
For CCCSc1nc2sc3c(c2c(=O)n1-c1ccc(OC)cc1)CCN(C)C3, the inhibition was 49.9% (active).
With c1csc(-c2nnc(COc3ccc4c(c3)OCO4)o2)c1 the inhibition was -0.4% (inactive).
With COc1cccc(-c2cc3nc4c(c(N5CCC6(CC5)OCCO6)n3n2)CCCC4)c1 the inhibition was 0.1% (inactive).
In the case of CCN(CC)C(=O)C(C)N1c2cccc3cccc(c23)S1(=O)=O (configuration not stated), the inhibition is reported as 0.5% (inactive).
With CC(NCc1nc2ccccc2n1C)C12CC3CC(CC(C3)C1)C2 (configuration not stated) the inhibition was 0% (inactive).
In the case of CC(=O)Nc1ccc(-c2ccnc3c2CC(C(=O)NC(C)C)O3)cc1 (configuration not stated), the inhibition is reported as 0.1% (inactive).
Cc1ccc2nc(-c3ccccc3)c(CC3CCCCC3)n2c1 was tested, and the inhibition was 1.4% (inactive).
In the case of O=c1c(-c2ccccc2Cl)c[nH]n1-c1ccccc1, the inhibition is reported as 1.7% (inactive).
In the case of CC1(C(=O)NS(=O)(=O)c2ccc(Cl)cc2)CCN1C(=O)CC1CCCC1 (configuration not stated), the inhibition is reported as -0.4% (inactive).
In the case of Cc1ccc2[nH]c(C(=O)O)c(NC(=O)c3ccccc3[N+](=O)[O-])c2c1, the inhibition is reported as 0.9% (inactive).
In the case of Cc1cccc2cc3c(N)c(C(=O)N4CCCc5ccccc54)sc3nc12, the inhibition is reported as 54.5% (active).
Cc1cccc(NC(=S)NCc2ccc3[nH]c4c(c3c2)CCCC4)c1 was tested, and the inhibition was 0.2% (inactive).
CC(C)CN(C(=O)CN1CCN(S(=O)(=O)c2ccccc2)CC1)c1c(N)n(CC(C)C)c(=O)[nH]c1=O was tested, and the inhibition was -2.5% (inactive).
CC(=NNC(=S)N1CCCCCC1)c1ccccn1 was tested, and the inhibition was 32.5% (active).
For Cc1cccc(S(=O)(=O)N(C)C[C@H]2OCc3cnnn3CCCC(=O)N([C@@H](C)CO)C[C@H]2C)c1, the inhibition was -0.3% (inactive).
With CC(C)(C)CC(=O)Nc1nc(C(N)Cc2ccc(C(F)(F)F)cc2)cs1 (configuration not stated) the inhibition was -0.5% (inactive).
COc1cc(/C=C2\SC(=S)N(Nc3ncc(C(F)(F)F)cc3Cl)C2=O)cc(OC)c1OC was tested, and the inhibition was 82.7% (active).
CCNC(=S)N1CCN(c2ncccn2)CC1 was tested, and the inhibition was 1.2% (inactive).
Cc1onc(-c2ccccc2Cl)c1C(=O)NCCn1ccc2ccccc21 was tested, and the inhibition was 81.2% (active).
With COC(=O)[C@]12CCCCC=C1N(Cc1ccco1)C(=O)[C@H](CC(=O)NCC1CCCCC1)C2 the inhibition was -1.1% (inactive).
With CSCC[C@H](NC(=O)NCCc1ccc(F)cc1)C(=O)O the inhibition was 0% (inactive).
COc1cc(/C=C2/SC(=S)N(Cc3ccccc3)C2=O)cc(OC)c1O was tested, and the inhibition was 39.9% (active).
In the case of Cc1cc(-c2nnc(CCC(=O)NC(c3ccccc3)c3ccccc3)o2)no1, the inhibition is reported as 0.3% (inactive).
With Cc1c(Cl)cccc1NC(=S)NCc1ccc2c(c1)OCO2 the inhibition was -1.1% (inactive).
For Cc1ccc(S(=O)(=O)N2CC[C@H]3[C@@H](C2)C(=O)C[C@@H](c2ccccc2)N3S(=O)(=O)c2ccc(C)cc2)cc1, the inhibition was -0.4% (inactive).
With CN(CC(=O)Nc1ccc(F)cc1)CC(=O)N1CCCCC1 the inhibition was 0.4% (inactive).
For CC1CCCCC1NC(=O)NC(=O)COC(=O)C1=NN(c2ccccc2)C(=O)CC1 (configuration not stated), the inhibition was -0.8% (inactive).
CCCn1c(=NC(C)=O)c(C(=O)OCC)cc2c(=O)n3ccccc3nc21 was tested, and the inhibition was 0.6% (inactive).
In the case of O=C(c1cccc(-n2cccc2)c1)N1CCN(S(=O)(=O)c2ccc(F)cc2)CC1, the inhibition is reported as -0.8% (inactive).
With O=C(NCCc1ccco1)C(=O)NCCC1CCCCN1S(=O)(=O)c1ccccc1 (configuration not stated) the inhibition was -3.9% (inactive).
COC(=O)c1ccc2nc(-c3ccc(OC)c(OC)c3)c(Cc3ccccc3)n2c1 was tested, and the inhibition was 3% (inactive).
With CC(C)C(C)(C#N)NC(=O)CSc1nncn1-c1ccccc1 (configuration not stated) the inhibition was -0.7% (inactive).
For NS(=O)(=O)c1ccc(-c2ccc(/C=C3\SC(=O)NC3=O)o2)cc1, the inhibition was 0.3% (inactive).
In the case of COc1ccc(-c2[nH][nH]c(=O)c2NC(=O)c2ccc([N+](=O)[O-])cc2)cc1, the inhibition is reported as 0.1% (inactive).
COc1ccc(C(c2nnnn2Cc2cccs2)N2CCN(c3ccccc3)CC2)cc1OC (configuration not stated) was tested, and the inhibition was -0.3% (inactive).
With CCOC(=O)C1CCN(C(=O)Cc2c(C(=O)O)[nH]c3ccccc23)CC1 the inhibition was -4.4% (inactive).
With Cc1cc(C(=O)COc2ccccc2[N+](=O)[O-])c(C)n1-c1cccc(S(=O)(=O)N2CCOCC2)c1 the inhibition was -2% (inactive).
With COc1ccc(C(=O)NC(Cc2ccc(OC(=O)c3ccc(OC)cc3)cc2)C(=O)O)cc1 (configuration not stated) the inhibition was 0.4% (inactive).
In the case of O=C1OCC2=C1C(c1ccccc1)CC(=O)N2c1cccc(F)c1 (configuration not stated), the inhibition is reported as -1.3% (inactive).
In the case of O=C(Nc1ccc(-n2ccnc2P(=O)(O)c2ccccc2)cc1)c1ccccc1Br, the inhibition is reported as 1.4% (inactive).
Cc1cc2ccccc2n1CCNC(=O)COc1ccc2ccccc2c1 was tested, and the inhibition was 61.4% (active).
With Cc1ccc(SCC(=O)NNC(=O)c2ccc(S(C)(=O)=O)cc2)cc1 the inhibition was 0.3% (inactive).
For Cc1[nH]c2ccccc2c1/C=N/NC(=O)CNC(=O)c1ccc2c(c1)OCO2, the inhibition was 0.6% (inactive).
C#CCNC(=O)C[C@@H]1C[C@@]2(C(=O)OCC)CCCC=C2N(Cc2ccco2)C1=O was tested, and the inhibition was -1.2% (inactive).
In the case of O=c1cnnc(Nc2ccccc2F)[nH]1, the inhibition is reported as -1.3% (inactive).
For Cc1nc(C(F)(F)F)ccc1C(=O)N1CCC1(C)C(=O)NS(=O)(=O)c1ccccc1 (configuration not stated), the inhibition was -0.7% (inactive).
COC(=O)[C@]12CCCCC=C1N(CCC1=CCCCC1)C(=O)[C@H](CC(=O)NCC1CCCCC1)C2 was tested, and the inhibition was 0% (inactive).
In the case of O=C(C[n+]1cc(Br)cc2ccccc21)c1ccc(F)cc1, the inhibition is reported as 120% (active).
In the case of CCn1c(O)c(N=NC2=NC(=O)CS2)c2cc(C)ccc21, the inhibition is reported as -0.3% (inactive).
In the case of O=C(OCC(=O)c1c[nH]c2ccccc12)c1cccc(O)c1, the inhibition is reported as 0.8% (inactive).
CC1(C(=O)NS(=O)(=O)C2CC2)CCCN(C(=O)CSc2ccccc2)C1 (configuration not stated) was tested, and the inhibition was 0.5% (inactive).
With CCCc1ccc(C(O)c2ncc(-c3cccc(OC)c3)[nH]2)cc1 (configuration not stated) the inhibition was 0.3% (inactive).
In the case of COc1cc(C(=O)NCc2cc3cc(Cl)ccc3n2C)cc(OC)c1OC, the inhibition is reported as 0.3% (inactive).
CCOc1ncccc1C(=O)OCC(=O)c1c[nH]c2ccccc12 was tested, and the inhibition was 36.8% (active).
For COC(=O)c1ccc(CN2CCCC(C(=O)Nc3cccc(-n4cnnn4)c3)C2)cc1 (configuration not stated), the inhibition was -3.3% (inactive).
O=C(Nc1ccc2cn[nH]c2c1)c1ccc(S(=O)(=O)N2CCOCC2)cc1 was tested, and the inhibition was -1.3% (inactive).
COC(=O)c1c(NC(=O)COC(=O)[C@@H](NS(=O)(=O)c2ccccc2)C(C)C)sc2c1CCC2 was tested, and the inhibition was -0.3% (inactive).
